Screening results (PubChem)
CYP2C9 inhib – blocks human cytochrome P450 2C9; inhibition, % at 5 µM; hit rate 20% among 96,000; CYP2C9 Supersomes, luciferin-H conversion, luminescence; P11712;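 active means blocking of liver enzyme CYP2C9 beyond about 50% at 5 µM, limit read from the data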
CYP2C19 act – cytochrome P450 2C19 (human) activation; P33261; recombinant CYP2C19, luciferin-H EGE luminescence; hits give high values; 0 = fully inhibited enzyme, 1 = untreated enzyme; activation factor at 5 µM; 96,000 tested, under 10 active; AID 1025;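 active means activation factor of at least 2 at 5 µM in the primary screen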;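 further: 0 = wells with 2.5 mM tranylcypromine and 1 = vehicle-only wells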
Target sequence (P33261 whole entry, looked up): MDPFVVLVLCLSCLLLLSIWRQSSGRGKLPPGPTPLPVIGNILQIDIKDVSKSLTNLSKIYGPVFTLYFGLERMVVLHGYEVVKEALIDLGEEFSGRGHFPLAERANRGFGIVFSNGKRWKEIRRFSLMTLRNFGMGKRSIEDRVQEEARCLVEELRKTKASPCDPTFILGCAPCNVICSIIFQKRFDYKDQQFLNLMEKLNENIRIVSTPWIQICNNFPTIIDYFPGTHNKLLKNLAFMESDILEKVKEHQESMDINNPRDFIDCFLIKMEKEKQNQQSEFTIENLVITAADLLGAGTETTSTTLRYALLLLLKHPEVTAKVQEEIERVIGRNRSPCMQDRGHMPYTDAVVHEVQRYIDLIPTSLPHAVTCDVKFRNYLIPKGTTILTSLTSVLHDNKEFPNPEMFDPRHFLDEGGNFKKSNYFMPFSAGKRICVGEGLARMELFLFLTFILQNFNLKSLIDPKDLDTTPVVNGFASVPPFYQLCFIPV
CYP2C19 inh – human CYP2C19 inhibition | P33261 | CYP2C19 Supersomes, luciferin-H EGE luminescence, 30 min | inhibition, % at 5 µM | hit rate 21% among 96,000 | AID 778;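 active means CYP2C19 inhibition above a set limit at 5 µM in the primary screen, cut at about 50% in these data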;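 further: plate controls were negative control wells for no effect and 2.5 mM tranylcypromine positive control for full effect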
CYP2C9 act – activators of human CYP2C9. recombinant CYP2C9, luciferin-H conversion, luminescence; hits give high values; factor 1 = untreated enzyme, 0 = blocked. hit rate 1.4% among 96,000. P11712. AID 1024. activation factor at 5 µM;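 active means activation factor of 2 or more for CYP2C9 at a 5 µM dose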;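 further: 0 = sulfaphenazole-blocked wells and 1 = vehicle-only wells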
PostGolgi yeast – growth inhibition of a yeast mutant, post-Golgi transport screen; post-Golgi transport phenotypic cell assay; inhibition, % at 10 µM; hit rate 0.9% among 98,000; AID 739;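 further: yeast cells grown in 1536-well plates; yeast grown about 18 h at 30C before absorbance read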
PostGolgi ctrl – inhibits growth of the yeast control strain | efflux-deficient yeast background strain, growth absorbance A615, 16 h | inhibition, % at 10 µM | hit rate 5% among 98,000 | AID 738
Starred values were filed as active, the others as inactive; / = no result shown. Hits are enriched below; roughly 32% of the tested compounds scored in any of these assays. Unless noted, no stated cut-off is given here; in the data, active means inhibition above about 30%; inactive means the rest.

SMILES | CYP2C9 inhib | CYP2C19 act | CYP2C19 inh | CYP2C9 act | PostGolgi yeast | PostGolgi ctrl
CCc1ccccc1NC(=O)/C(=C/c1ccco1)c1ccccc1 | 17.3 | 0.9 | 7.2 | 0.8 | -2.2 | 34.9*
CS(=O)(=O)N1CCN(c2nnc(-c3ccccc3)c3ccccc23)CC1 | 13.8 | 0.7 | 32.0 | 0.9 | -0.5 | 9.9
COc1ccc(C2CC(c3c(Cl)cccc3Cl)n3nc(N)nc3N2)cc1 (stereo not given) | -5.4 | 0.4 | 62.4* | 1.1 | -1.5 | 16.3
O=C(CCn1c(=O)oc2ccccc21)N1CCc2ccccc21 | 4.0 | 1 | -2.2 | 1 | 4.7 | 4.9
Cc1ccc2cc3c(NC(=O)C(C)C)nn(C)c3nc2c1 | 70.5* | 0.6 | 36.6 | 0.3 | -6.4 | 10.8
CCCCOC1(c2ccccc2)OC(=O)c2ccccc21 (stereo not given) | 61.2* | 0.4 | 55.0* | 0.4 | -1.8 | 10.0
COC(=O)CSC1=C(C#N)C(c2ccc3c(c2)OCO3)C2=C(CCCC2=O)N1 (stereo not given) | 85.6* | 0.3 | 74.2* | 0.1 | -8.8 | 5.3
O=C(OCCN(CCOC(=O)c1ccncc1)S(=O)(=O)c1cccs1)c1ccncc1 | 99.9* | 0 | 99.1* | 0 | 8.1 | 1.3
CCC(C(=O)NCCN1CCN(C)CC1)n1c(C)c2cnn(-c3ccccc3)c(=O)c2c1C (stereo not given) | 19.1 | 0.8 | 20.2 | 0.8 | 4.2 | 1.6
CCOc1ccccc1NC(=O)C1=C(C)NC(=O)NC1c1cccc(OC)c1OC (stereo not given) | 11.5 | 0.8 | 20.1 | 0.9 | -4.5 | 16.5
C=CCn1c(SCC(=O)Nc2c(C)cccc2C)nnc1-c1cnccn1 | 46.4 | 0 | 99.9* | 0.5 | -1.4 | 1.2
COc1ccc(S(=O)(=O)Cc2ccc(C(=O)N3CCCC3)o2)cc1 | 5.2 | 0.9 | 7.4 | 0.9 | -5.1 | 2.9
Cc1ccc(N(CC(O)CN(C)C)S(=O)(=O)c2ccccc2)cc1 (stereo not given) | 3.4 | 1 | 3.3 | 1 | -0.9 | 4.6
Cc1cc(C)n(-c2cc(C)c(C)cc2Br)n1 | -9.0 | 0.7 | 26.2 | 1.1 | -6.1 | -4.6
COC(=O)c1ccccc1NC(=O)c1sc(=S)n(C)c1N | 38.7 | 0.8 | 18.5 | 0.6 | -8.5 | 36.0*
CC(NS(=O)(=O)c1ccc(CCC(=O)NCc2cccnc2)cc1)c1ccccc1 (stereo not given) | 71.0* | 0.4 | 58.0* | 0.3 | -7.1 | 1.4
CCOC(=O)c1nnn(CC(=O)Nc2cccc(OC)c2)c1C(=O)OCC | 58.7* | 0.5 | 49.6 | 0.4 | -3.2 | -2.9
Cc1ccc(CCNC(=O)C23CN(Cc4ccccc4)CC2C(c2ccc([N+](=O)[O-])cc2)=NO3)cc1 (stereo not given) | 3.4 | 0.7 | 34.4 | 1 | 2.8 | 9.9
O=[N+]([O-])c1cc(S(=O)(=O)Nc2cccc(C(F)(F)F)c2)ccc1-n1nnc2ccccc21 | 97.9* | 0.1 | 93.3* | 0 | -3.7 | 10.6
COc1cc(S(=O)(=O)N2CCCC3(CCCCC3)C2)ccc1-n1cnnn1 | -3.5 | 0.6 | 39.1 | 1 | 7.4 | 15.5
CCCCc1nc(N2CCOCC2)c(C#N)c2c1CCCC2 | 49.1 | 0.7 | 30.3 | 0.5 | 4.8 | 24.6
Cc1nnc(NC(=O)CCCCCN2C(=O)C3C4C=CC(C4)C3C2=O)s1 (stereo not given) | 31.5 | 0.9 | 12.3 | 0.7 | 2.0 | 2.9
COC(=O)c1cc(C#N)c(Oc2ccc(F)cc2)nc1C | 0.6 | 0.5 | 53.6* | 1 | 2.2 | -2.3
Cc1cccc(OCCn2c(-c3ccco3)nc3ccccc32)c1 | 46.4 | 0.5 | 48.0 | 0.5 | 12.3 | 30.4*
COc1ccc(-c2noc(CSc3nc4ccccc4c(=O)n3-c3ccccc3)n2)cc1 | 32.3 | 0.9 | 8.9 | 0.7 | -0.9 | 20.4
SMILES | CYP2C9 inhib | CYP2C19 act | CYP2C19 inh | CYP2C9 act | PostGolgi yeast | PostGolgi ctrl
Cc1onc(-c2ccccc2Cl)c1C(=O)N(C)C1CCCCC1 | 21.0 | 0.6 | 43.0 | 0.8 | -8.0 | 3.9
O=C(CCCn1c(SCC(=O)NCC2CCCO2)nc2ccccc2c1=O)NCc1ccccc1 (stereo not given) | 55.9* | 0.7 | 28.6 | 0.4 | -4.5 | 4.1
CCOC(=O)c1ccc(Nc2nc(C(=O)OCC)nc3ccccc23)cc1 | 36.7 | 0.4 | 56.5* | 0.6 | -5.3 | 11.9
O=C(c1ccccc1NS(=O)(=O)c1ccc(F)cc1)N1CCCC1 | 11.4 | 0.7 | 31.2 | 0.9 | -6.8 | 1.6
CN1CCc2nc(SCc3ccc(C(C)(C)C)cc3)c(C#N)cc2C1 | 1.5 | 0.7 | 30.9 | 1 | -3.1 | 12.8
CC1CCCCN1C(=O)/C(=C\c1ccccc1)c1ccccc1 (stereo not given) | 83.6* | 0.5 | 49.0 | 0.2 | 1.3 | 24.1
CCN(CCNC(=O)Nc1ccc(Cl)cc1)c1ccccc1 | 26.2 | 0.4 | 58.6* | 0.7 | -8.3 | 25.1
Cc1cccc(N(C)S(=O)(=O)c2ccc3c(c2)CCC(=O)N3)c1 | 6.3 | 0.7 | 28.1 | 0.9 | -1.9 | 5.8
O=C(COC(=O)c1ccccc1NC(=O)c1ccco1)NCc1ccc2c(c1)OCO2 | 46.8 | 0.9 | 12.0 | 0.5 | 17.0 | -2.5
Cc1c(C(=O)NCc2ccccc2)c(-c2ccccc2)nn1-c1ccccc1 | 33.9 | 0.6 | 43.0 | 0.7 | -7.1 | 15.0
CC1CCCN(C(=O)Cn2nnc(-c3cccnc3)n2)C1 (stereo not given) | -14.0 | 0.5 | 48.1 | 1.1 | 0.2 | 16.6
